Laboratory results as given in PubChem BioAssay (NCATS).
Values joined by “and” are separate entries in the source; they are usually repeats but may differ in a detail not shown here. Identical values can stand only once. Inconclusive results are not listed. Active and inactive are the calls of the source. Calls follow the shape of the dose curve; as a rule, active = well fitted curve in the direction sought with a large enough effect; inconclusive = small, poorly fitted or top-dose-only effect, or another doubt; inactive = no such curve, though single readings can be large; an effect the other way counts as inactive or inconclusive.

How the values were obtained:
[1] = molecular target: Cellular tumor antigen p53 (Homo sapiens) (UniProt P04637); assay: Primary qHTS for small molecule compounds that upregulate eGFP-tagged delta133p53alpha (in N-terminal) cells. (AID 2060322); conditions: NCI-H358 eGFP-delta133p53alpha fluorescence, 24 h; activation: active compounds read high; also: nearly all actives have a fitted effect of over 75% in size; also: potency is read from the fitted curve at half-maximal effect;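 as to activation: cells pre-induced with doxycycline then dosed without doxycycline; series mostly up to about 56 µM; 0% = DMSO vehicle and 100% = reference activator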
Chain of Cellular tumor antigen p53 (Homo sapiens) (P04637 whole entry, looked up): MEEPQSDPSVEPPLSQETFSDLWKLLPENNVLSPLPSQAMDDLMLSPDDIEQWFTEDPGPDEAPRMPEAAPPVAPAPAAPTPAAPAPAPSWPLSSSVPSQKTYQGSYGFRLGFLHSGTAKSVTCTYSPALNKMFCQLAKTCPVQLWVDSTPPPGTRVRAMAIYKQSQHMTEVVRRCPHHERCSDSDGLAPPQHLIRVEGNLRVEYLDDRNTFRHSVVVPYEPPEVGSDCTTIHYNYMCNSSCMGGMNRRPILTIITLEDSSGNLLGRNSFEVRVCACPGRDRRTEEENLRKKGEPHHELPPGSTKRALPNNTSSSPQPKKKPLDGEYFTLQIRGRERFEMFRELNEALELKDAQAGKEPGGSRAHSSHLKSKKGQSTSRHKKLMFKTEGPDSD
Outline: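 NCI-H358 cells pre-induced 24 h with 10 ng/ml doxycycline for eGFP-delta133p53alpha, plated dox-free and exposed 24 h at 37C to titrated compounds. Fixed, Hoechst-stained; gated GFP peak intensity by laser scanning cytometry, normalized to DMSO (0%) and 57.5 uM 5-azacytidine (100%).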

[2] = molecular target: Aldehyde dehydrogenase, mitochondrial (Homo sapiens) (UniProt P05091); assay: qHTS for Inhibitors of the Aldehyde Dehydrogenase Family (ALDH2) Primary screen (AID 2061308);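 also: plate controls were vehicle for no effect and reference inhibitor for full effect; nearly all actives have a fitted effect of over 55% in size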
[3] = molecular target: Retinaldehyde dehydrogenase 3 (Homo sapiens) (UniProt P47895); assay: qHTS for Inhibitors of the Aldehyde Dehydrogenase Family (ALDH1A3) Primary screen (AID 2061315);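 also: plate controls were DMSO vehicle for no effect and reference inhibitor for full effect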
[4] = BET inhibitor-based combinations targeting novel dependencies in MECOM-rearranged (r) AML: SET-2 cell line (AID 2202231); conditions: SET-2 AML cells viability, CellTiter-Glo luminescence, 48 h; viability: active compounds read low, concentration not given here; also: nearly all actives have a fitted effect of over 35% in size; also: potency is read from the fitted curve at half-maximal effect;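 as to viability: plate controls were DMSO treated cells for no effect and wells without cells for full effect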
Outline: (§1)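 500 cells/well; 11-pt dose curve; 48 h, standard incubator; CellTiter-Glo luminescence after 15 min RT; DMSO/empty-well normalization; AUC plus Z-AUC (mean-centered within each line).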

[5] = BET inhibitor-based combinations targeting novel dependencies in MECOM-rearranged (r) AML: HNT-34 cell line (AID 2202234); also: nearly all actives have a fitted effect of over 35% in size; also: potency is read from the fitted curve at half-maximal effect;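 as to viability (% of control): plate controls were vehicle wells for no effect and cell-free wells for full effect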
Outline: (§2)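 Cells were plated at 500 per well and exposed to each drug across an 11-point dose range for 48 hr at standard incubator conditions. Viability was read by CellTiter-Glo luminescence, and activity was expressed as AUC and per-cell-line Z-transformed AUC.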

[6] = BET inhibitor-based combinations targeting novel dependencies in MECOM-rearranged (r) AML: MV-4-11 cell line (AID 2202233); also: nearly all actives have a fitted effect of over 45% in size; also: potency is read from the fitted curve at half-maximal effect
Outline: as §2

[7] = BET inhibitor-based combinations targeting novel dependencies in MECOM-rearranged (r) AML: AML-191 cell line (AID 2202236; also: nearly all actives have a fitted effect of over 35% in size; also: potency is read from the fitted curve at half-maximal effect;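 as to viability (% of control): plate controls were vehicle wells for no effect and wells without cells for full effect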)
Outline: as §1

[8] = BET inhibitor-based combinations targeting novel dependencies in MECOM-rearranged (r) AML: UCSD-AML1 cell line (AID 2202235); also: nearly all actives have a fitted effect of over 40% in size; also: potency is read from the fitted curve at half-maximal effect;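 as to viability (% of control): series mostly up to about 46 µM; plate controls were DMSO vehicle wells for no effect and blank wells for full effect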
Outline: as §2

[9] = BET inhibitor-based combinations targeting novel dependencies in MECOM-rearranged (r) AML: AML-194 cell line (AID 2202237; also: nearly all actives have a fitted effect of over 40% in size; also: potency is read from the fitted curve at half-maximal effect;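 as to viability (% of control): plate controls were vehicle wells for no effect and wells without cells for full effect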)
Outline: as §1

[10] = BET inhibitor-based combinations targeting novel dependencies in MECOM-rearranged (r) AML: OCI-AML3 cell line (AID 2202232); conditions: Potency: OCI-AML3 viability; also: potency is read from the fitted curve at half-maximal effect; nearly all actives have a fitted effect of over 35% in size
Outline: as §1

Cn1cnc2c(F)c(Nc3ccc(Br)cc3F)c(C(=O)NOCCO)cc21
active: Potency [5] 0.0235 µM
inactive: activation [1] 64.2% and -20.5% | Potency [2] | Potency [3] | viability [4] 26.2%

CCN(CCO)CCCOc1ccc2c(Nc3cc(CC(=O)Nc4cccc(F)c4)[nH]n3)ncnc2c1
active: Potency [6] 0.0525 µM | Potency [7] 0.0934 µM
inactive: activation [1] -6.72% and 29.5% | Potency [2] | Potency [3] | viability [4] 100%

CC(C)NC(=O)N1CC[C@H](N=C2Nc3cc(F)ccc3N(CC(F)F)c3ccc(Cl)cc32)C1
inactive: activation [1] 4.33% | Potency [2] | Potency [3] | viability [4] 109% | viability (% of control) [5] 99.5% [at 8.46 µM] | viability (% of control) [8] 104% [at 8.46 µM] | viability (% of control) [7] 98.9% [at 8.46 µM] | viability (% of control) [9] 93.8% [at 8.46 µM]

Clc1ccc(Nc2nnc(Cc3ccncc3)c3ccccc23)cc1
inactive: activation [1] -10.3% and 9.21% and -17% | Potency [2] | Potency [3] | viability [4] 91.3% | Potency [5] | Potency [7] | Potency [9]

CCOc1cc(C(=O)Nc2ccc(Cl)c(-c3nc4ccccc4[nH]3)c2)cc(OCC)c1OCC
inactive: activation [1] 1.25% and 5.73% | Potency [2] | Potency [3] | Potency [9]
active: Potency [4] 18.6 µM | Potency [6] 16.6 µM | Potency [5] 14.8 µM

CN(C)CC(C)(C)CNc1nn2c(-c3ccccc3)nnc2cc1C1CCC1
inactive: activation [1] -1.72% and 7.14% | Potency [2] | Potency [3] | viability [4] 113% | Potency [6] | Potency [8] | Potency [7] | Potency [9]

NC(=O)c1cnc(-c2ccc(C3(N)CCC3)cc2)c(-c2ccccc2)c1
inactive: activation [1] 29% and -2.68% | Potency [2] | Potency [3] | viability [4] 104% | Potency [9]
active: Potency [6] 3.32 µM | Potency [8] 1.32 µM

COc1cc2c(N3CCN(C(=O)Nc4ccc(OC(C)C)cc4)CC3)ncnc2cc1OCCCN1CCCCC1
active: Potency [6] 0.59 µM | Potency [8] 16.6 µM | Potency [9] 23.5 µM
inactive: activation [1] 54% and 21.4% | Potency [2] | Potency [3] | viability [4] 95.3%

Cc1c(C)n(Cc2ccc(-c3ccccc3C(=O)O)cc2)c2ccc(C(=O)N[C@@H](C)c3ccc([N+](=O)[O-])cc3)cc12
inactive: activation [1] 21.3% and -1.79% | Potency [2] | Potency [3] | viability [4] 111% | Potency [5] | Potency [8] | Potency [7] | Potency [9]

COc1cccc(OCCCN)c1-c1cc(Nc2cnc(C#N)cn2)n[nH]1
inactive: Potency [2] | Potency [3]
active: Potency [1] 26.9 µM | Potency [4] 0.059 µM | Potency [5] 0.059 µM | Potency [8] 0.0093 µM | Potency [7] 0.0235 µM

Cn1ncc(Cl)c1-c1cc(C(=O)N[C@H](CN)Cc2cccc(F)c2)sc1Cl
active: Potency [1] 30.1 µM | Potency [4] 9.34 µM | Potency [5] 16.6 µM | Potency [7] 16.6 µM | Potency [9] 18.6 µM
inactive: Potency [2] | Potency [3]

O=c1[nH]c([C@@H]2CCCN2)nc2c1oc1ccc(Cl)cc12
inactive: activation [1] -1% | Potency [2] | Potency [3]
active: Potency [6] 13.2 µM

CC(Nc1ncnc2nc[nH]c12)c1cc2cccc(Cl)c2c(=O)n1-c1ccccc1 (centres undefined)
inactive: activation [1] 27.7% | Potency [2] | Potency [3]
active: Potency [6] 5.9 µM

Cc1csc(-c2nnc(Nc3ccc(Oc4ncccc4-c4ccnc(N)n4)cc3)c3ccccc23)c1
active: Potency [10] 1.86 µM | Potency [8] 0.296 µM
inactive: activation [1] 19.6% | Potency [2] | Potency [3]

C[C@@H](NCCCc1cccc(C(F)(F)F)c1)c1cccc2ccccc12
inactive: activation [1] 1.97% | Potency [2] | Potency [3]
active: Potency [10] 16.6 µM | Potency [5] 26.3 µM | Potency [9] 26.3 µM

CCN(CCCOc1ccc2c(Nc3cc(CC(=O)Nc4cccc(F)c4)[nH]n3)ncnc2c1)CCOP(=O)(O)O
inactive: activation [1] 15.2% | Potency [2] | Potency [3] | Potency [8]
active: Potency [10] 0.468 µM | Potency [6] 0.372 µM

O=C(O)c1ccc(Nc2ncc3c(n2)-c2ccc(Cl)cc2C(c2c(F)cccc2F)=NC3)cc1
inactive: activation [1] 139% and 6.25% | Potency [2] | Potency [3]
active: Potency [6] 0.934 µM

CCc1nc(C(N)=O)c(Nc2ccc(N3CCC(N4CCN(C)CC4)CC3)c(OC)c2)nc1NC1CCOCC1
active: Potency [10] 5.9 µM | Potency [5] 1.48 µM | Potency [8] 2.63 µM | Potency [7] 2.63 µM | Potency [9] 3.32 µM
inactive: activation [1] -44.7% | Potency [2] | Potency [3]
